Results published in the supplement of paper PMC9334596.
Several values for one entry are separate records, joined by “and”; a condition that tells them apart may be missing. Equal entries are not always repeated. In all, about 5,300 compounds were measured (“PER2::LUC luminescence relative to vehicle control”: median about 0.96, highest 2% from about 1.3 on). The list comes from a sample in which the highest values are over-represented; it also holds similar structures and randomly drawn compounds.

Tested on: mPer2Luc MEF
Assay: PER2::LUC luminescence relative to vehicle control (fold of vehicle); higher = higher PER2::LUC reporter signal
Conditions: 10 µM
Procedure, shortened: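 The value is PER2::LUC luminescence expressed as fold of vehicle control. Mouse embryonic fibroblasts carrying the mPer2Luc reporter were seeded at ~3000 cells per well in 384-well plates and grown in DMEM with 10% FBS at 37 °C and 5% CO2. Compounds from commercial libraries were added at 10 μM 48 h after seeding, and luminescence was read with the ONE-Glo luciferase assay system 24 h and 30 h after treatment, followed by an alamarBlue viability assay.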

Structure (SMILES)	PER2::LUC luminescence (time after treatment 24 h)	PER2::LUC luminescence (time after treatment 30 h)
c1ccc2[nH]ncc2c1	0.963	0.985
C[C@@H]1O[C@@H](OC[C@H]2O[C@@H](Oc3cc(O)c4c(c3)O[C@H](c3ccc(O)cc3)CC4=O)[C@H](O)[C@@H](O)[C@@H]2O)[C@H](O)[C@H](O)[C@H]1O	0.957	0.972
COc1c(O)cc(O)c2c(=O)cc(-c3ccccc3)oc12	1.03	1.02
O=c1c(N=Nc2ccc(CS(=O)(=O)O)cc2)c(-c2ccc(C[N+](=O)[O-])cc2)[nH]n1-c1ccccc1	1.09	1.08
O=Cc1c2[nH]c3ccccc3c2cc2[nH]c3ccccc3c12	1.54	1.5
CCS(=O)(=O)N1CC(CC#N)(n2cc(-c3ncnc4[nH]ccc34)cn2)C1	1.09 and 0.875	1.24 and 1.03
O=c1cnn([C@@H]2O[C@H](CO)[C@@H](O)[C@H]2O)c(=O)[nH]1	1.41	1.5
Cc1c(OCC(F)(F)F)ccnc1C[S+]([O-])c1nc2ccccc2[nH]1 (stereo unspecified)	1.17	1.67
O=C(O)CCC/C=C\C/C=C\C/C=C\C/C=C\CCCCCO	0.987	0.936
CC(C)c1onc(-c2c(Cl)cccc2Cl)c1COc1ccc(/C=C/c2cccc(C(=O)O)c2)c(Cl)c1	1.86	2.03
CC(C)NCC(O)COc1ccc(CC(N)=O)cc1 (stereo unspecified)	1.26	1.06
C[Si](C)(C)CCOCn1ccc2c(-c3cn[nH]c3)ncnc21	1.11	1.03
CC(C)[C@H](CO)Nc1nc(Sc2cccc(N)c2)c2ncn(C(C)C)c2n1	0.582	0.686
COc1cc(O)c(C(=O)/C=C/c2ccc(OC)c(O)c2)c(OC)c1	1.08	1
CC(N)(C(=O)O)c1ccc(C(=O)O)cc1 (racemic)	0.971	0.694
O=C[C@H](O)[C@H](O)CO	0.921	0.987
CC(C)CCC[C@@H](C)[C@H]1CC[C@H]2[C@@H]3C=CC4=CC(=O)CC[C@]4(C)[C@H]3CC[C@]12C	0.981	0.927
COc1ccc2c(=O)c(CC(=O)O)coc2c1	0.908	0.978
COc1ccccc1-c1nc(-c2ccccn2)no1	0.948	0.943
CC1(O)CCC(C(C)(C)O)CC1 (stereo unspecified)	0.901 and 0.99	0.986 and 0.688
O=c1cc(-c2ccc(O)cc2)oc2ccc(O)cc12	1.72	1.87
CCC(C(=S)O[C@]12CCC[C@H](CC1)N2C)c1ccccc1 (stereo partly specified)	0.715	0.77
CC(=O)c1ccc2c(c1)C1C=CCC1C(c1cc3c(cc1Br)OCO3)N2 (stereo unspecified)	1.02	0.942
C=C[C@@](C)(O)CC[C@H]1C(=C)CC[C@H]2C(C)(C)CCC[C@]12C	0.946	0.911

Structure (SMILES)	PER2::LUC luminescence (time after treatment 24 h)	PER2::LUC luminescence (time after treatment 30 h)
COc1ccc(C(=O)c2ccccc2O)c(O)c1	1.02	1.04
CCCN(CCC)S(=O)(=O)c1ccc(C(=O)O)cc1	0.832	0.861
Oc1ccc(/C=C/c2cc(O)cc(O)c2)cc1	1.46	1.29
CCOC(=O)C1=C(C)NC(C)=C(C(=O)OC)C1c1cccc([N+](=O)[O-])c1 (stereo unspecified)	1.06 and 0.626	1.37 and 0.715
O=C(/C=C/c1ccccc1)c1ccc(O)cc1	1.33	1.48
CCOC(=O)COc1ccc2c(=O)cc(-c3ccccc3)oc2c1	1.06	1.08
CC(C)(O)c1ccc2c(c1)ncn2-c1cccc(-c2ccccc2C#N)c1	0.829	0.89
CCOC(=O)C1=C(COCCN)NC(C)=C(C(=O)OC)[C@@H]1c1ccccc1Cl	0.445	0.46
N=C(N)SCc1ccc(CSC(=N)N)s1	1.01 and 0.976	1.01 and 0.977
OCC1OC(O)CC(O)C1O (stereo unspecified)	1.15	0.973
CC/C(=C(\c1ccccc1)c1ccc(OCCN(C)C)cc1)c1ccccc1	0.718 and 0.679	0.784 and 0.742
C=CC(=O)c1ccc(CCCCCC)cc1	1.02	0.845
c1ccc2c3c([nH]c2c1)[C@H]1[C@@H]2CC[C@@H]([C@@H]4CCCN[C@@H]42)N1CC3	1.23	1
O=c1c2ccccc2nc2n1CCc1c-2[nH]c2ccccc12	1.36	1.51
COc1cc(CC(=O)O)ccc1O	0.99	0.874
O=C(O)CCc1c(C(=O)O)[nH]c2cc(Cl)cc(Cl)c12	1.03	0.901
O=C(O)c1cc(=O)c2cc(Cl)ccc2[nH]1	0.977	0.883
COc1cc2c(cc1OC)[C@H]1[C@@H](C)c3ccc(OC)c(OC)c3CN1CC2	0.954	0.973
CNc1ncnc2c1ncn2[C@H]1C[C@H](O)[C@@H](CO)O1	1.04	0.963
COc1ccc2cc([C@H](C)C(=O)O)ccc2c1	0.987 and 1.09 and 0.7	0.972 and 0.822 and 0.852
N=C(N/N=C/c1ccc(Cl)cc1)N/N=C/c1ccc(Cl)cc1	0.996	0.988
CN(c1nccc(=O)[nH]1)C1CCN(c2nc3ccccc3n2Cc2ccc(F)cc2)CC1	1.07	1.45
N#Cc1cccc2sc(C(=O)N=C(N)N)cc12	1.02	1.08
O[C@@](Cc1ncc(CC2(C(F)(F)F)CC2)[nH]1)(c1ccc(-n2cccn2)cc1)C(F)(F)F	0.966	0.921
